Bioassay records deposited in PubChem by National Center for Advancing Translational Sciences (NCATS).
A selection: hits, their analogues and other compounds. The true share with any hit is near 1.6%.
NPSR antagonist = blocks cAMP signaling of the human neuropeptide S receptor. Q6W5P4. CHO-NPSR cells, cAMP TR-FRET, antagonist mode. Potency, µM (highest dose often 38.3 µM), inactives show at the top dose activity change, negative = inhibition, actives largely listed as inhibitors. actives 1% (n = 220,000); note: potency is the fitted concentration of half-maximal effect; % is set by controls: 0 for no effect and ±100 for the full control effect; nearly all actives have a fitted effect of over 50% in size
Target sequence (Q6W5P4 whole entry, looked up): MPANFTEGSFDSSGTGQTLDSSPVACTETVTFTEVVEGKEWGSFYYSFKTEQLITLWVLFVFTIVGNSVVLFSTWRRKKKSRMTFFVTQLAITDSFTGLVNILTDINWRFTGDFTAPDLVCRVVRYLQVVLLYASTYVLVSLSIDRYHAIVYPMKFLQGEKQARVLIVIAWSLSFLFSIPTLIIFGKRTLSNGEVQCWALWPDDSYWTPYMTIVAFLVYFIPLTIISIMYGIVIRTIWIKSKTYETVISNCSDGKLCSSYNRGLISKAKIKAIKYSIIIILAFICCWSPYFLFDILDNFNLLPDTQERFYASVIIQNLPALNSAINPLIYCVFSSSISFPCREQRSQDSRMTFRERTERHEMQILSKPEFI
HTT aggregate = mutant huntingtin aggregation inhibition; PC12 HttQ103-GFP aggregates, Acumen cytometry, 40 h; Potency, µM (series often up to 46.1 µM), without a hit: at the highest dose activity change, negative = inhibition, actives largely listed as inhibitors; actives 1.1% (n = 220,000); AID 1688; note: potency is the fitted concentration of half-maximal effect; % is set by controls: 0 for no effect and ±100 for the full control effect; nearly all actives have a fitted effect of over 60% in size
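Aggregates are detected as GFP objects 1–25 µm with signal 6 STDEV over background in lysates of induced PC12 cells. These carry Huntingtin exon 1 with 103 glutamines fused to GFP under an ecdysone promoter; compounds titrated.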
IMPase inh = membrane-permeable compound that blocks inositol monophosphatase; P97697; CHO-M1 cells, IP1 accumulation, HTRF TR-FRET ratio; inhibition (IP1 accumulation), % at 46.1 µM; 120,000 tested, under 10 active; AID 901; active = well fitted curve in the direction sought with a large enough effect in the signal ratio, not every such curve was filed as active; inconclusive = small, poorly fitted or top-dose-only effect, or a change in a side signal; inactive = no such curve, though single readings can be large or run the other way; the % refers to the signal ratio;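 note: cells stimulated with carbachol in lithium chloride buffer; plate controls were DMSO basal wells for no effect and reference inhibitor wells for full effect; higher means more IMPase inhibition seen as more IP1 and lower FRET ratio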
Target sequence (P97697 whole entry, looked up): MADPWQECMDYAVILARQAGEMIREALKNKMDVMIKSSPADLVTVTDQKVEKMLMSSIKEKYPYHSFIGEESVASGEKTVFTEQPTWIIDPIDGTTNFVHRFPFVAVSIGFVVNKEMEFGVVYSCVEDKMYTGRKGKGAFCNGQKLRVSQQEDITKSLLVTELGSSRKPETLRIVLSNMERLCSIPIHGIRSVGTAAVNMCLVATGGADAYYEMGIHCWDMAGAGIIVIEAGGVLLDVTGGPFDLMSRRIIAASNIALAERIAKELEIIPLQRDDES
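Measured: the HTRF emission ratio (665/620 nm) plus the 620 nm donor channel, each fitted to the Hill equation to give AC50. Cells were CHO-M1 given compounds up to 46 uM and a 30 min carbachol stimulation at 37C.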
Lamin A splicing = changes lamin A minigene splicing in HeLa cells. HeLa LMNA splicing GFP/RFP minigene ratio, 48 h. Potency, µM (highest dose often 46.1 µM), inactives show at the highest dose ratio change, negative = inhibition, most hits filed as inhibitors. actives 0.01% (n = 200,000). AID 1487; active = well fitted inhibition curve with a large enough effect in the signal ratio, with a control signal flat, not every such curve was filed as active; inconclusive = small, poorly fitted or top-dose-only effect, or effect the other way, or a change in a side signal; the % refers to the signal ratio; note: potency is the fitted concentration of half-maximal effect; % is set by controls: 0 for no effect and ±100 for the full control effect
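Read-out is the ratio of GFP to DsRed2 object intensity, acquired by 488 nm laser-scanning cytometry on HeLa lamin A-EGFP minigene reporter cells. Compound incubation 48 hrs at 37 °C in Opti-MEM with 2% FBS; DMSO 0.5% final.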
IMPase Li inh = cell-permeable IMPase inhibitors with lithium potentiation; Potency, µM (top dose mostly 59.4 µM), for the others: at the top dose activity, negative = IMPase inhibition, most hits filed as inhibitors; actives 0.35% (n = 210,000); CHO-M1 cells, IP1 TR-FRET (IP-One), carbachol + lithium;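 note: IP1 builds up when IMPase is blocked and the TR-FRET signal falls; potency is the fitted concentration of half-maximal effect; plate controls were basal vehicle for no effect and high inhibitor control for full effect; nearly all actives have a fitted effect of over 50% in size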
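Lithium-sensitised IP1 accumulation assay; M1-expressing CHO cells treated 30 min at 37C with compound. Competitive antibody detection by time-resolved FRET followed a 10 min room-temperature lysis step.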
HTT cytoprotect = Huntington cell model cytoprotection by ATP luminescence; PC12 HTT-Q103 induced, cytoprotection, ATP luminescence, 40 h; Potency, µM (highest dose often 56.4 µM), for inactives: cytoprotection (ATP increase), most hits filed as activators; actives 0.14% (n = 230,000); note: potency is the fitted concentration of half-maximal effect; % of control where 0% means no effect; nearly all actives have a fitted effect of over 45% in size
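Readout: ATPlite luminescence (ATP level). Model: stable PC12, inducible Htt exon1 Q103-GFP. Inducer: tebufenozide, 100 nM final. Compounds: dose series. No G418 in medium.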
* = called active by the depositor; ? = inconclusive; / = no result shown; ! = not confirmed by another sample; [ ] = remark or other dose. Unless noted, calls come from the whole dose curve; as a rule, active = well fitted curve in the direction sought with a large enough effect; inconclusive = small, poorly fitted or top-dose-only effect, or another doubt; inactive = no such curve, though single readings can be large; an effect the other way counts as inactive or inconclusive.

SMILES	NPSR antagonist	HTT aggregate	IMPase inh	Lamin A splicing	IMPase Li inh	HTT cytoprotect
CCOC(=O)c1sc(NC(=O)c2cccnc2)c(C#N)c1C	-11%[46.1 µM]	-14%	-3	?	11%[38.3 µM]	-14%
O=C(Nc1nc(-c2cccc([N+](=O)[O-])c2)cs1)C(c1ccccc1)c1ccccc1	-7%[46.1 µM]	16µM*	3[1.84 µM]	7%	29%[38.3 µM]	4%[10 µM]
COC(=O)C1[C@@H](OC)C(OC(=O)COc2ccc(OC)cc2)C[C@@H]2CN3CCc4c([nH]c5cc(OC)ccc45)[C@H]3C[C@H]12 (stereo not given in full)	/	23%	/	/	/	-11%
O=C(CN1CCCN(Cc2cccc(F)c2)S1(=O)=O)Nc1ccc2c(c1)OCCO2	/	/	/	-3%[46 µM]	/	/
C=C1CCC[C@]2(C)C[C@H]3OC(=O)[C@H](CNCCc4ccccc4OC)C3CC12 (stereo not given in full)	/	/	/	/	23%	-16%
COc1ccccc1NS(=O)(=O)c1cccc2nsnc12	1%[7.67 µM]	6%[9.22 µM]	/	/	/	24%[10 µM]
Cc1ccc(O)c(C(=O)CC(=O)c2cccc(F)c2)c1	?	18µM*	-6	-21%	10%[38.3 µM]	-6%[10 µM]
COc1cccc(C2C(C(=O)c3cc4ccccc4o3)=C(O)C(=O)N2c2cc(C)on2)c1OC (stereo not given)	3.2µM*	-5%	?	-6%	11µM*	-12%[0.074 µM]
O=C1Nc2ccccc2C12OCC(COc1ccc(Cl)cc1)O2 (stereo not given)	-28%[46.1 µM]	-12%	4	-22%	27%[38.3 µM]	-23%[0.074 µM]
CCOc1ccc(CCNC(=O)c2cccc(C#N)c2)cc1OCC	2%	15%	/	-15%[46 µM]	14%	12%[10 µM]
CCCCC1C(=O)N(c2ccccc2)N(c2ccc(O)cc2)C1=O (stereo not given)	/	/	/	/	12%	2.2µM*
CC(C)(C)c1ccc(S(=O)(=O)/C=C\C#N)cc1	/	/	20	/	32%	-91%
CCCC/C=C/C(NC(=O)c1ccc(C(F)(F)F)cc1)c1ccccc1 (stereo not given)	/	/	/	/	2%	-33%
O=C(c1cc(C(F)(F)F)cc(C(F)(F)F)c1)N1CCC2(CC1)CCN(c1ncccn1)CC2	/	/	/	/	-4%	20%
S=C(Nc1ccccn1)c1ccccn1	2µM*	15%	5	8%	16%[38.3 µM]	-24%
Cn1c(=O)oc2cc(S(=O)(=O)CCC(=O)NCc3ccc(Cl)cc3)ccc21	/	/	/	-12%[46 µM]	/	/
CC1=NN(c2ccccc2)C(=O)/C1=C\c1ccc(Br)s1	6%	0.71µM*	/	?	4%	5%[10 µM]
CCCC(=O)NC(c1ccc2c(c1)OCO2)c1cc(Cl)c2cccnc2c1O (stereo not given)	-2%	2.8µM*	/	?	8%	-69%[10 µM]
O=c1c(-c2ccccc2)c1-c1ccccc1	-36%	14µM*	/	?	/	11µM*
COc1ccc(CCNC(=O)c2cc(C)nc3c2c(C)nn3-c2ccccc2)cc1OC	/	/	/	-3%[46 µM]	/	/
O=c1[nH]cnc2sc3c(c12)CCCC3	-3%[46.1 µM]	13µM*	7	8%	3%[38.3 µM]	11%
Cc1ccc(CSCCC(=O)NCc2ccc(F)cc2Cl)cc1	/	/	/	-25%[46 µM]	/	/
Cc1c(/C=N/Nc2nc3ccccc3[nH]2)c2ccccc2n1C	?	-10%[9.22 µM]	/	/	/	-12%[10 µM]
CCC(=O)O[C@@H](OP(=O)(CCCCc1ccccc1)CC(=O)N1C[C@H](C2CCCCC2)C[C@H]1C(=O)O)C(C)C (stereo not given in full)	/	2%	/	/	/	14%
COC(=O)c1ccc(NC(=O)Cn2c(=O)oc3ccccc32)cc1	/	/	5	/	/	/
SMILES	NPSR antagonist	HTT aggregate	IMPase inh	Lamin A splicing	IMPase Li inh	HTT cytoprotect
COC(=O)C1(C(=O)OC)C[C@@H]2CON=C2[C@H]1c1ccccc1	/	/	/	/	13%	20µM*!
CCOC(=O)[C@@]12C[C@@H]1/C(=N/O)c1ccccc1O2	/	/	5	/	16%	8%
CC(C)n1c(-c2ccccc2F)n[nH]c1=S	-4%[46.1 µM]	8%	-5	0%	-9%[38.3 µM]	-15%
Cc1oc2c(c1C(=O)c1ccc(Cl)cc1)C(=O)C(=O)c1ccccc1-2	?	?	21	?	43%[38.3 µM]	-109%
CCNc1ncc2nc(-c3cn(C)c4ccccc34)c(=O)n(Cc3ccc(F)cc3)c2n1	/	/	/	?	0%	25µM*
C[C@H](CN(C)C)C(=O)c1ccccc1C(=O)O	/	/	/	/	-3%	20%[10 µM]
CC(C)Cn1c(N)c(C(=O)COC(=O)c2ccc(Cl)cc2)c(=O)n(C)c1=O	-46%	-20%	/	13%[9.22 µM]	11%	-15%
[N-]=[N+]=Nc1ccc(C(=O)CSC[C@@H](NC(=O)CC[C@@H](N)C(=O)O)C(=O)NCC(=O)O)cc1	/	/	-7	/	/	-6%[1.9 µM]
CCOC(=O)c1nn(-c2cccc(C)c2)c2nc(-c3ccccc3)c(C#N)c(=O)n12	21%[46.1 µM]	3%	?	?	4µM*	-19%
CN(C)c1ccnc(NCc2ccccc2)c1C#N	1%[46.1 µM]	-14%	-14	21%	1%[38.3 µM]	-18%
COc1ccc(C)cc1NC(=O)N1CCCc2ccccc21	32%	9%[9.22 µM]	/	/	25µM*	-7%[10 µM]
NC(=O)c1ccc(-c2nc(-c3ccc4c(c3)OCO4)c(-c3ccccn3)[nH]2)cc1	/	/	-29	/	2.5µM*!	8%
C=CCn1c(NCCO)nc2c1c(=O)n(C)c(=O)n2C	7%[46.1 µM]	25µM*	-6	?	-17%[38.3 µM]	-6%[10 µM]
COc1ccc(CNC(=O)CN2N=C(c3ccc(Cl)cc3)CCC2=O)cc1	/	/	/	-6%[46 µM]	/	/
CCOC(=O)C1CCN(c2c(NCc3ccc(C(=O)O)cc3)c(=O)c2=O)CC1	/	/	/	/	/	-5%
CC(=O)c1sc(NC(=O)C(C)C)nc1C	29%[46.1 µM]	-9%	?	4%	11µM*	27%
O=C(O)c1ccc(N2C(=O)/C(=C/c3ccc(-c4ccc([N+](=O)[O-])cc4)o3)C=C2c2ccccc2)cc1	10µM*	17%	/	/	12%	/
Cc1cccc(OCC(=O)NCCc2nc3ccccc3[nH]2)c1C	/	/	1	/	/	/
O=C1NCCN1c1ncc([N+](=O)[O-])s1	/	2%[20.6 µM]	-6[20.6 µM]	-15%	7%	0.089µM*
COc1ccc(-c2nn(-c3ccccc3)cc2C(=O)n2nnc3ccccc32)cc1	10µM*	-15%	-1	1%	?	12%
COc1ccc(Oc2c(Cl)cnn(-c3ccc(Cl)c(Cl)c3)c2=O)cc1	10µM*	27%	12	?	-11%	6%[10 µM]
O=S1(=O)C=C(Sc2nnc(-c3ccccc3)o2)c2ccccc21	?	4.5µM*	?	?	?	-114%
Nc1c(C(=O)NCc2ccco2)sc2nc(N3CCOCC3)c3c(c12)CCCC3	29%[46.1 µM]	27%	-26	?	10µM*	-43%
COc1cc(OC)cc(C(=O)N2CCN(C(=O)COc3ccc(C)cc3)CC2)c1	/	/	-6	/	/	/
